Source: PubChem (several laboratories)
Rows were chosen to be rich in hits. Some 9.3% of all compounds tested hit in one or more screens of this group.
NADH coupling – blocks coupling enzymes of NAD/NADH assays. IC50, µM (series often up to 10 µM), inactives show top-dose inhibition. coupled PK/LDH NADH assays, four targets. 0.02% of 65,000 active. AID 774;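 active = single-dose screening hits from any of four coupled enzyme assays that gave an IC50 when retested across doses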;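 also: the DPM-DC format reads NADH fluorescence rather than 340 nm absorbance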
mHtt clearance – compounds clearing mutant huntingtin protein; HeLa Exon1htt(103Q)mCFP, aggregate imaging; zero = plate's median compound well; inhibition, % at 1.5 µM; 0.42% of 47,000 active; AID 853;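 active = inhibition of aggregate fluorescence above about 70%, also judged a hit by eye on the cell image, limit read from the data, passing the limit was not always enough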;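 also: cells exposed to compound for three days before fixation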
A340 absorber – absorbance at 340 nm; compound absorbance at 340 nm, fold over control; fold change at 10 µM; 65,000 tested, under 10 active;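 active = at 10 µM dose, initial 340 nm absorbance at least 2 fold that of control wells; inactive = change under 2 fold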;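 also: initial absorbance extrapolated from kinetic A340 decline of NADH oxidation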
M1 agonist – agonists of M1 muscarinic receptor | B-score at 10 µM | 3% of 64,000 active | CHO-M1 cells, Fluo-4 calcium fluorescence, agonist mode; hits give high values;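 active = fluorescence rise, raw or as B-score row- and column-corrected plate score, outside the 99.7% band of its plate's samples, either direction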
Fluor 339 460 – intrinsic fluorescence of library compounds, ex339/em460 – biochemical, MLSMR library, data from DPM-DC assay, artefact control, profiling panel; compound autofluorescence, ex339/em460 nm, NADH buffer; hits give high values; 1 = no-compound wells, NADH background; fluorescence fold increase at 10 µM; 5.5% of 65,000 active;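 active = at 10 µM, mean starting fluorescence two-fold or more over control wells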;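 also: signal is the first read of a kinetic run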
M1 antag – blocks the rat M1 muscarinic receptor response to acetylcholine; 3.4% of 64,000 active; CHO-M1 cells, Fluo-4 calcium, ACh EC80 antagonist mode; hits give low values; B-score at 10 µM; P08482;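 active = calcium fluorescence response, raw or row-and-column corrected B-score, differing from the plate sample mean either way at a set confidence level, mostly lower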
Target sequence (P08482 whole entry, looked up): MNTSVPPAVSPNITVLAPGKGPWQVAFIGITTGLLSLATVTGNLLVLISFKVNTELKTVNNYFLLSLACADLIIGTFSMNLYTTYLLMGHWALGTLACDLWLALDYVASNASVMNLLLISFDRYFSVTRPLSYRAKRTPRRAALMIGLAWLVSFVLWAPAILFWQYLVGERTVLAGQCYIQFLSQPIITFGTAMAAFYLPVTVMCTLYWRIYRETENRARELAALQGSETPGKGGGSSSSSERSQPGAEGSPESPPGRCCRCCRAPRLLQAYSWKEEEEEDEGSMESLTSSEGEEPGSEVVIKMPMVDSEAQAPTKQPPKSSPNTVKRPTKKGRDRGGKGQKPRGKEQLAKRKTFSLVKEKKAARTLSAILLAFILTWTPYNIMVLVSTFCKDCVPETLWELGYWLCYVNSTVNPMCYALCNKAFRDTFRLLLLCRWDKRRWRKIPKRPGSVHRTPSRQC
M1 antag conf – M1 muscarinic receptor (rat) antagonism, confirmed; CHO-M1 cells, Fluo-4 calcium, ACh EC80 antagonism; hits give low values; calcium response (max-min fluorescence) at 10 µM; 43% of 1,700 active; shares compounds with M1 antag;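 active = calcium response below the same-plate mean of wells given acetylcholine alone at its 80%-effect dose, minus 3 SD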;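 also: raw fluorescence intensity difference in arbitrary instrument units and not normalized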
mGluR4 antag – selectivity test for M1 antagonists: human mGluR4 receptor; shares compounds with M1 antag; CHO-mGluR4 calcium flux, Fluo-4 fluorescence, glutamate EC80; hits give low values; fluorescence response (max-min) at 10 µM; 0.9% of 1,700 active;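 active = fluorescence response below the plate's average for near-maximal glutamate wells, less 3 SD of those wells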;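 also: raw unnormalized fluorescence span taken in the window right after glutamate addition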
Numbers without * were called inactive; ? = inconclusive; · = not tested or not shown.

SMILES	NADH coupling	mHtt clearance	A340 absorber	M1 agonist	Fluor 339 460	M1 antag	M1 antag conf	mGluR4 antag
COc1ccccc1Nc1nc2ccccc2n1C	6%	?	1	0.062	1	-4.4*	489	209
CCOC(=O)N1CCN(C(=O)CSc2nnc(Cc3ccccc3)o2)CC1	1%	·	0.98	-2.4	1	0.28	·	·
COc1ccc(C2C(C(=O)N3CCN(c4ccccc4)CC3)c3ccccc3C(=O)N2C)cc1OC (configuration not stated)	7%	-10	1	0.53	1.1	-4.4*	538	201
Cc1cc(C)c2cc(CN(CC3CCCO3)C(=O)NC3CCCCC3)c(=O)[nH]c2c1 (configuration not stated)	5%	·	1	0.038	1.4	-3.4*	469	247
COc1cc(C2C3C(=O)N(Cc4ccccc4)C(=O)C3ON2c2ccccc2)cc(OC)c1OC (configuration not stated)	5%	·	1	0.56	1.1	-0.16	·	·
COc1cccc(C(c2nnnn2CCc2ccccc2)N2CCN(c3ccccc3)CC2)c1OC (configuration not stated)	4%	-16	0.99	-0.023	1	-0.024	·	·
O=C(c1ccco1)N1CCN(C(=O)C2CCN(S(=O)(=O)Cc3ccccc3)CC2)CC1	6%	20	0.99	-0.025	1.1	-0.9	·	·
CC1CCCN(Cc2nc3c(c(=O)n(C)c(=O)n3C)n2Cc2c(F)cccc2Cl)C1 (configuration not stated)	2%	·	1.1	0.58	1.1	-1*	653	200
O=C(C1CCCCC1)N(CCN1CCCC1)c1nc2ccccc2s1	7%	18	0.99	-0.55	1.1	-2.3*	718	207
CCOC(=O)C1=C(C)NC2=C(C(=O)CCC2)C1c1cccs1 (configuration not stated)	8%	-1	1.1	0.84	1.6	-0.0022	·	·
CCOC(=O)C1CCCN(C(=O)c2ccco2)C1 (configuration not stated)	6%	0	1	-1.6	1	-0.69	·	·
COC(=O)CSc1nc(C2CC2)cc(C(F)(F)F)c1C#N	7%	4	0.99	0.27	1.1	-0.38	·	·
c1ccc2c(c1)[nH]c1c(N3CCSCC3)ncnc12	10%	10	0.91	3.9	0.21	-2.9*	678	241
O=C(NCCN1CCOCC1)c1ccc2c(c1)N(Cc1ccccc1)C(=O)CS2	2%	-50	1	-0.33	1.1	-3*	344*	230
O=c1oc2cc(O)ccc2c2ccccc12	·	-6	·	·	·	·	·	·
COc1ccc(OC)c(NC(=O)C2C3C=CC(C3)C2C(=O)NCc2ccccn2)c1 (configuration not stated)	4%	·	1	-1.1	1.1	0.13	·	·
O=C1c2ccccc2C(=O)N1CCCc1nc2ccccc2c(=O)n1CCCn1ccnc1	5%	-55	0.98	1.3	1.1	-1.2	·	·
COc1cccc2[nH]c3c(N4CC(C)CC(C)C4)ncnc3c12 (configuration not stated)	·	-84	·	·	·	·	·	·
C/C=C/Cn1c(SCc2ccccc2)nc2c1c(=O)[nH]c(=O)n2C	4%	·	1	0.67	1.1	-2.7*	589	245
CCN(CC)CCOc1c(Br)ccc2c1sc1nc3n(c(=O)c12)CCC3	7%	·	1.1	-0.055	1.1	-11*	130*	229
O=C(CN1CCC(NC(=O)Nc2ccccc2-c2ccccc2)CC1)NCc1ccco1	2%	·	1	-1.4	1.1	-4*	215*	197
Cn1c(CCN2CCCCC2)nc2cc(NS(=O)(=O)c3ccc(Cl)cc3)ccc21	9%	·	0.98	-0.92	1	-3.1*	305*	243
COc1ccc(-n2c(=S)[nH]c3cc(C(=O)NCc4ccco4)ccc3c2=O)cc1OC	6%	·	1	1.4	0.98	-0.38	·	·
Cc1oc2cc(O)ccc2c(=O)c1N1C(=O)c2ccccc2C1=O	13%	·	1.1	-0.63	1.8	-1.3	·	·
CCOC(=O)C1=C(CSc2n[nH]c(N)n2)NC(=O)NC1C (configuration not stated)	6%	-33	1	0.012	1.1	-0.25	·	·
SMILES	NADH coupling	mHtt clearance	A340 absorber	M1 agonist	Fluor 339 460	M1 antag	M1 antag conf	mGluR4 antag
CC(C)=CCC/C(C)=C/CCC(C)NCCN1CCNCC1 (configuration not stated)	7%	·	0.99	-0.08	1.1	-6.6*	390*	262
Cc1ccc(N(CC(=O)Nc2ccc3c(c2)OCCO3)S(=O)(=O)c2c(C)noc2C)cc1	4%	-8	0.97	1.3	1.1	-3*	529	219
CCOC(=O)CSC1=C(C#N)C(c2ccc3c(c2)OCO3)CC(=O)N1 (configuration not stated)	2%	·	1	-0.1	1	0.22	·	·
Cc1ccc(C(C)C)c(OCc2nc(-c3nonc3N)no2)c1	1%	14	1	-1.8	1.1	-2.4*	566	256
CCc1cc(=O)oc2cc(C)cc(OC(=O)c3ccco3)c12	9%	9	1.1	0.84	1.1	0.48	·	·
CCN1CCCC1CNC(=O)c1cc2c(-c3ccc(Cl)cc3)nn(C)c2s1 (configuration not stated)	5%	·	1.1	0.33	2.1*	-4*	430	200
O=C(Nc1ccc(S(=O)(=O)N2CCCc3ccccc32)cc1)C1CCCO1 (configuration not stated)	7%	·	1	0.36	1	-9.7*	29*	208
COc1ccc(CCNC(=O)c2cc(-c3ccccc3OC)on2)cc1OC	2%	-9	1	-0.11	1.1	0.28	·	·
O=C(CCCn1c(=O)[nH]c2cc(Cl)ccc2c1=O)NC1CCCCCC1	·	22	·	·	·	·	·	·
O=C(NCCc1cccs1)C12CN(Cc3ccccc3)CC1C(c1cccc([N+](=O)[O-])c1)=NO2 (configuration not stated)	·	-22	·	·	·	·	·	·
CCn1cc(C(=O)NCCCN2CC(C)CC(C)C2)c2cc(OC)c(OC)cc2c1=O (configuration not stated)	10%	-29	1.1	-0.65	0.81	-1.8*	595	196
CC1CCc2cc(F)cc3c(O)c(C(=O)Nc4cnccn4)c(=O)n1c23 (configuration not stated)	3%	·	0.99	0.83	1.1	0.45	·	·
O=C(CCCNC(=O)/C(=C\c1ccc(F)cc1)NC(=O)c1ccccc1)OCc1ccccc1	·	-31	·	·	·	·	·	·
